The campaign covered roughly 140,000 compounds. About 4,300 (3.1%) were called active. Inconclusive results (about 21%) are left out. Only a selection was taken, and actives are over-represented in it overall. A number with no mark means an inactive call.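 How the source made its calls: active means readout at or below -70, meaning at least 70% loss of cells showing the perinucleolar compartment, a nuclear body marking cancer cells; inconclusive means readout between -30 and a set limit; inactive means the rest.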
Experiment: High Content Assay for Compounds that inhibit the Assembly of the Perinucleolar Compartment;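 further: plate controls were DMSO wells for no effect and camptothecin positive control wells for full effect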
Details: PC3M PTB-GFP, PNC prevalence imaging, 16 h; at 10 µM; stronger effect = lower value
In short: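 Compounds are pinned in duplicate onto adhered PC3M cells stably expressing GFP-tagged PTB and incubated 16 h at 37 C. Cells are then fixed, nuclei stained with Hoechst, and PNC-positive cells counted.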

Row | SMILES | activity change (PNC), negative = inhibition
1 | OC(COCC1COc2ccccc2O1)CN1CCN(c2ccc(F)cc2)CC1 (stereo not given) | -2.15%
2 | C/C(=N\NC(=O)c1ccc(NS(=O)(=O)c2cccs2)cc1)c1ccc2ccccc2c1 | 3.73%
3 | CCNc1ccc(C(=O)OCC(=O)N2c3ccccc3NC(=O)C2(C)C)cc1[N+](=O)[O-] | -112% (active)
4 | Cc1cc(Cl)ccc1NC(=S)NCCCN1CCCC1=O | 13%
5 | O=C(CN1C(=O)c2cccc3cccc(c23)C1=O)N1CCCCC1 | -26%
6 | COC(=O)c1sccc1NC(=O)COc1ccc(Cl)cc1 | -3.53%
7 | COc1ccc(C(=O)Nc2ccc(S(=O)(=O)NC(C)C)cc2)cc1 | -112% (active)
8 | COc1cc(C(=S)N2CCOCC2)cc(OC)c1OC(=O)c1cc([N+](=O)[O-])cc([N+](=O)[O-])c1 | 19.6%
9 | CCc1cccc(NC(=O)CCC(=O)O)c1 | -102% (active)
10 | Cc1cccc2cc(CN(C(=O)c3cccs3)c3ccccc3)c(=O)[nH]c12 | 29.9%
11 | O=C(Cc1cc(=O)[nH][nH]1)N/N=C/c1ccccc1[N+](=O)[O-] | -21.2%
12 | CCCCc1nc(NCc2ccccc2)c(C#N)c2c1CCCC2 | 225%
13 | CN(c1ccccc1)c1nc(N)c([N+](=O)[O-])c(NCc2ccco2)n1 | 22%
14 | Cc1ccc(-c2cc(C(=O)N/N=C/C=C/c3ccccc3)n[nH]2)o1 | -21.8%
15 | Cc1cccc(NC(=O)c2sc(-c3ccccc3)nc2-c2ccc([N+](=O)[O-])cc2)c1 | -100% (active)
16 | CCc1nccn1S(=O)(=O)c1cccc([N+](=O)[O-])c1 | 10%
17 | O=C(COc1ncnc2c(Cl)cc(Cl)cc12)N1CCN(S(=O)(=O)c2ccccc2)CC1 | 25.7%
18 | CC(C)n1c(SCC(=O)Nc2ccccc2N2CCCCC2)nc2c1c(=O)n(C)c(=O)n2C | -24%
19 | CC(C)CNC(=O)c1cc(-c2ccc(Br)cc2)on1 | -2.59%
20 | Nc1nc(SCC(=O)NNc2c(Cl)cc(Cl)cc2Cl)n[nH]1 | 21.1%
21 | Cc1ccccc1CN(c1ccc(C(=O)NCC2CCCO2)cc1)S(C)(=O)=O (stereo not given) | -1.65%
22 | COc1ccc(-c2c(C(C)=O)c(C)nc3sc4c(=O)n(-c5ccc(C)cc5)nnc4c23)cc1 | -106% (active)
23 | COc1ccc(OCCCON2C(=O)c3ccccc3C2=O)cc1 | 0.67%

Row | SMILES | activity change (PNC), negative = inhibition
24 | O=C(COC(=O)c1cc(=O)[nH]c2ccccc12)Nc1nc(-c2cccc(Br)c2)cs1 | 21.6%
25 | Cn1c(=O)cc(OCCCC(=O)N2CCN(Cc3ccc4c(c3)OCO4)CC2)c2ccccc21 | 19.5%
26 | Cc1c(Cl)cccc1NC(=O)Nc1ccc(C(=O)N2CCCC2)cc1 | -83.7% (active)
27 | CCCCCOc1ccc(/C=C/C(=O)NCCc2nc3ccccc3[nH]2)cc1OC | 37%
28 | O=C(CN1CCN(S(=O)(=O)c2ccc(F)cc2)CC1)Nc1ccccc1F | -12%
29 | O=C(c1ccc2c(c1)OCO2)N1CCOCC1 | -100% (active)
30 | CCC(CC)NC(=O)/C=C/c1cccc([N+](=O)[O-])c1 | -18.8%
31 | Cn1c2ccccc2c(=O)c2c(=O)n(Cc3ccco3)c(COc3ccccc3)nc21 | -87% (active)
32 | Cc1ccc(S(=O)(=O)N(NC2=NS(=O)(=O)c3ccccc32)C(=O)c2ccccc2)cc1 | 35.5%
33 | Cc1ccc(S(=O)(=O)NCc2csc(C)n2)c(C)c1 | 36.5%
34 | COc1ccccc1N1CCN(CC(=O)NC(=O)NCc2ccco2)CC1 | -19.8%
35 | Oc1ccc(Br)cc1C=Nc1ccc2[nH]ncc2c1 | 18.8%
36 | CC(NC(=S)Nc1ccc(S(N)(=O)=O)cc1)c1ccc2c(c1)OCO2 (stereo not given) | -20.3%
37 | COc1cc(NC(=O)c2cc([N+](=O)[O-])ccc2Br)ccc1NC(=O)c1ccco1 | 38.2%
38 | CN(C)CCNC(=O)Nc1cccc(Cl)c1Cl | 17.8%
39 | O=C(O)c1ccc(NC(=O)c2cccs2)cc1 | -100% (active)
40 | CC(c1ccccn1)N(CCN(C)C)C(=S)Nc1ccccc1F (stereo not given) | -111% (active)
41 | O=C(CN1CCN(c2ccc(O)cc2)CC1)Nc1cc(S(=O)(=O)N2CCOCC2)ccc1Cl | 32%
42 | Cc1ccc(OCc2nnc(NC(=O)OCC(C)C)s2)cc1 | 26.9%
43 | COc1cc2c(cc1NC(=O)CN1CCN(S(=O)(=O)c3ccc(F)cc3)CC1)oc1ccccc12 | -22.6%
44 | CC(C)CCN1C(=O)c2ccc(C(=O)Nc3cccc(S(N)(=O)=O)c3)cc2C1=O | -6.14%
45 | CCOC(=O)c1c(C)[nH]c2c1-c1ccccc1C(=O)C2=O | -124% (active)
46 | CCOC(=O)c1nc(Nc2ccc(C(=O)OC)cc2)c2ccccc2n1 | -9.55%

Row | SMILES | activity change (PNC), negative = inhibition
47 | CCCCc1cc(=O)oc2cc(C)cc(OCc3nn[nH]n3)c12 | 9.68%
48 | CCCCN(C)C(=O)C1CCN(Cc2ccccn2)CC1 | -84.5% (active)
49 | CCCc1cc(=O)[nH]c(SCC(=O)N2CCN(S(=O)(=O)c3ccc(C)cc3C)CC2)n1 | -20%
50 | COc1ccc(-c2nc(SCC(=O)N3CCOCC3)n[nH]2)cc1 | -17.8%
51 | COc1ccc(NC(=S)NCc2cccs2)c(OC)c1 | -5.37%
52 | COc1cc(/C=N/O)ccc1OCc1ccc([N+](=O)[O-])cc1 | 15.8%
53 | Cc1nc(NCc2ccccc2)c(C(N)=O)c2c1COC(C)(C)C2 | -122% (active)
54 | CCCCCC(=O)Nc1ccc(S(=O)(=O)Nc2ccc(Cl)nn2)cc1 | 31.2%
55 | O=C(N/N=C/c1coc2ccccc2c1=O)c1cc2ccccc2o1 | 11%
56 | Cc1cc(Nc2ccccc2)n(CCC#N)n1 | -16.1%
57 | N/C(=N\OC(=O)CC1CCCCC1)c1ccccc1 | -25.3%
58 | CC(CNc1ccc([N+](=O)[O-])cc1)NC(=O)c1ccccc1Br (stereo not given) | 3.05%
59 | O=S(=O)(NCC1CCCO1)c1cnc(Cl)c(Cl)c1 (stereo not given) | -19.6%
60 | Cc1cc(C)nc(NC(=O)c2cccc([N+](=O)[O-])c2)c1 | 69%
61 | CC(C)CC(COCc1ccc(Cl)cc1)N1CCN(C(=O)c2ccc(C(F)(F)F)cc2)CCC1=O (stereo not given) | 49.5%
62 | COC(=O)c1ccccc1NS(=O)(=O)c1ccc2[nH]c(=O)[nH]c2c1 | -18.2%
63 | COc1ccccc1N1CCN(C(=O)C(=O)N/N=C/c2ccccc2F)CC1 | -114% (active)
64 | Cc1csc(=NC(=O)c2ccccc2)n1CCO | -9.41%
65 | CC1Cc2ccccc2N1C(=O)CSc1nnc(-c2ccc(S(=O)(=O)N3CCCC3)cc2)n1C (stereo not given) | -4.26%
66 | CCOc1ccc(NC(=S)N2CCC(N(C)CC3CCCO3)CC2)cc1 (stereo not given) | 0.566%
67 | CSc1ccc(S(=O)(=O)NC2CCCCC2)cc1 | -23.3%
68 | Cc1nc(SCc2ccc(F)cc2)c([N+](=O)[O-])[nH]1 | 17.5%
69 | Cc1ccc(N=C2NC(=O)c3cccc([N+](=O)[O-])c32)cc1 | 43.8%

Row | SMILES | activity change (PNC), negative = inhibition
70 | O=C(/C=C/c1cccs1)NCc1cccnc1 | -0.603%
71 | CCC1(C(=O)c2ccccc2)C(c2cccc([N+](=O)[O-])c2)C1(C(=O)OC)C(=O)OC (stereo not given) | -9.15%
72 | Cc1ccc(SCCC(=O)OCC(=O)Nc2ncc(Cl)cc2Cl)cc1 | -2.97%
73 | O=C(CCc1ccc(S(=O)(=O)N2CCOCC2)cc1)NN=C1CCCCCCC1 | -25.6%
74 | CC1CN(S(=O)(=O)c2ccccc2)C(C)CN1S(=O)(=O)c1ccccc1 (stereo not given) | -100% (active)
75 | COc1ccc2c(c1)C(SCC(=O)NCc1ccccc1)CC(C)(C)O2 (stereo not given) | 27.2%
76 | COc1ccc(C2CC(c3ccccc3)=NN2C(=O)c2ccc(Cl)c([N+](=O)[O-])c2)cc1 (stereo not given) | 27.8%
77 | Cc1occc1C(=O)NNC(=S)NCC(C)C | -25.7%
78 | COc1cc(/C=C2\SC(=S)N(Nc3ncc(C(F)(F)F)cc3Cl)C2=O)cc(OC)c1OC | 7.84%
79 | Cc1cnc(NC(=O)CSc2c(Cl)cccc2Cl)s1 | 79.3%
80 | COc1ccccc1CNC(=O)CN1CCC(n2cnc3cc(F)ccc32)CC1 | 26.2%
81 | Cc1nc2ccccc2c(=O)n1CCCn1ccnc1 | -81.9% (active)
82 | CCOc1ccc2nc(Nc3nc4ccc(NC(C)=O)cc4s3)sc2c1 | 10%
83 | Cc1ccnc(N2CCCC(C(=O)Nc3cc(F)ccc3C)C2)n1 (stereo not given) | -22.4%
84 | Cc1cc(=O)oc2ccc(OCC(=O)O)cc12 | 55.8%
85 | CC(=O)Nc1ccc(NC(=O)c2sc3nc4c(c(-c5ccc(C)cc5)c3c2N)CCC4)cc1 | 14%
86 | O=C(c1cc(Cl)cc(Cl)c1)N1CCC(=O)N(C(COCc2ccccc2)Cc2ccccc2)CC1 (stereo not given) | 27.5%
87 | COc1ccccc1N1CCN(C(=O)c2c(-c3c(Cl)cccc3Cl)noc2C)CC1 | -86.9% (active)
88 | COC(=O)c1ccc(NCC(=O)c2ccccc2)cc1 | -26.4%
89 | COc1ccnc(Oc2ccccc2)n1 | -12.4%
90 | COc1ccc([C@H]2[C@H](C(C)=O)N3N=Cc4ccccc4C3C23C(=O)OC(C)(C)OC3=O)cc1 (stereo not given in full) | 11.5%

Reference: PubChem BioAssay AID2417 (National Center for Advancing Translational Sciences (NCATS), 2010)
